According to the supplement of paper PMC6411743:
± gives the standard deviation of the averaged measurements. Of roughly 6,200 targets only a part is listed; those with the largest changes were picked by preference.

Compound: Nc1ncnc2c1ncn2[C@@H]1O[C@H](COP(=O)(O)OP(=O)(O)NP(=O)(O)O)[C@@H](O)[C@H]1O [adenylyl imidodiphosphate]
Experiment: NP40-soluble protein abundance relative to vehicle (solubility fold change) (ratio); higher = more soluble protein in presence of AMP-PNP
Procedure, shortened: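 Jurkat crude lysate prepared with a Dounce homogeniser was treated at eight concentrations spanning 0.1 to 10 mM, 10 min at room temperature then 3 min at 37 °C. Solubilisation with 0.8% NP40 and benzonase and ultracentrifugation preceded TMT labelling of the supernatant for LC-MS/MS. Fold change against the detergent-processed vehicle was determined per replicate from vsn-normalised intensities, across three independent experiments.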

UniProt Q9Y5J1, sequence (Q9Y5J1 whole entry): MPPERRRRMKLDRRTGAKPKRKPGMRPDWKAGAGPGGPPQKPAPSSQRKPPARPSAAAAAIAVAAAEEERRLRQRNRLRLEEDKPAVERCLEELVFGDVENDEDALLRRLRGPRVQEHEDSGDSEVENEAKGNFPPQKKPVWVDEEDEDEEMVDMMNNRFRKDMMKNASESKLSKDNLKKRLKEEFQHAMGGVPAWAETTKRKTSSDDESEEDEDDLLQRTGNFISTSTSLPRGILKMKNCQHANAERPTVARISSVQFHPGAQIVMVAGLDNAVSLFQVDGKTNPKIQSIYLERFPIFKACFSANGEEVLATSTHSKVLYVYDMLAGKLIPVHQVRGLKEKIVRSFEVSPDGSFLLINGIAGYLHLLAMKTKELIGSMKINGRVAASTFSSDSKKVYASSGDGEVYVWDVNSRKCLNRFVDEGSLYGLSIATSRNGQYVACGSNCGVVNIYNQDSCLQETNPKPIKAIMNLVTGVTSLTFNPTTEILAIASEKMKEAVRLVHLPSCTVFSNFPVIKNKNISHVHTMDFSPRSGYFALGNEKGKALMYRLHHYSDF
UniProt Q9H089, sequence (Q9H089 whole entry): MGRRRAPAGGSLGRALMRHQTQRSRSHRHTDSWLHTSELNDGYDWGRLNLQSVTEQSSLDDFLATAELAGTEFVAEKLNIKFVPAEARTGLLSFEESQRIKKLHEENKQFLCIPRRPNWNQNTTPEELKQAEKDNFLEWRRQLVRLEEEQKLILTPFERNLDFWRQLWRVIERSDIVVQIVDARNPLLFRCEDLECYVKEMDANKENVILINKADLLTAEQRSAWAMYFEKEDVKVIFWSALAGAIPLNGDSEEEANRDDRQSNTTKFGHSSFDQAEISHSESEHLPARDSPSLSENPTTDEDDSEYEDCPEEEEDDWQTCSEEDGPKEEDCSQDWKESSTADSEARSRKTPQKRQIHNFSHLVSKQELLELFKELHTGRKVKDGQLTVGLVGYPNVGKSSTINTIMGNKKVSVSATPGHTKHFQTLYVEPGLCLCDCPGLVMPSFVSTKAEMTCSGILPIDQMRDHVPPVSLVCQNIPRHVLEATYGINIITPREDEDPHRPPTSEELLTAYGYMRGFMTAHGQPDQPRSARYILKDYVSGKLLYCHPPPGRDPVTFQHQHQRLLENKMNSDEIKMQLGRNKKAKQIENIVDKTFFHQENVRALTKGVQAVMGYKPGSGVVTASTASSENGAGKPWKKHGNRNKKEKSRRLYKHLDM
UniProt Q9NPB8, sequence (Q9NPB8 whole entry, one chain of several): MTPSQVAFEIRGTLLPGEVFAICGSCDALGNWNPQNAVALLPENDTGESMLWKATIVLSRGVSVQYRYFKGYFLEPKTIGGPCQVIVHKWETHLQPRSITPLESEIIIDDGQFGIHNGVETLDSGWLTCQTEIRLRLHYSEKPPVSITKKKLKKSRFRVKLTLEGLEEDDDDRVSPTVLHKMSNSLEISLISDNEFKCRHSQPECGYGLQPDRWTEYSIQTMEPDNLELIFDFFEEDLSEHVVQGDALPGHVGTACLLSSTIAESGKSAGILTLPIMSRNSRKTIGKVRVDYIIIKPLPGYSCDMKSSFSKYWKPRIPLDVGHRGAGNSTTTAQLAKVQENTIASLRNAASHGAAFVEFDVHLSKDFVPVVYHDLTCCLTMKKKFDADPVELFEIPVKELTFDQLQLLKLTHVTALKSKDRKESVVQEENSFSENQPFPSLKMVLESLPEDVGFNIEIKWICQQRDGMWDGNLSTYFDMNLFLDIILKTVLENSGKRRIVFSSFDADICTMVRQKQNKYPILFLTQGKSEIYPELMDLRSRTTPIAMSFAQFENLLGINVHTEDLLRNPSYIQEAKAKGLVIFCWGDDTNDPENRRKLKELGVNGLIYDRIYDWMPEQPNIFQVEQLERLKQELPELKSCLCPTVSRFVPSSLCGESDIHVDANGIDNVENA
UniProt Q96MX3, sequence (Q96MX3 whole entry): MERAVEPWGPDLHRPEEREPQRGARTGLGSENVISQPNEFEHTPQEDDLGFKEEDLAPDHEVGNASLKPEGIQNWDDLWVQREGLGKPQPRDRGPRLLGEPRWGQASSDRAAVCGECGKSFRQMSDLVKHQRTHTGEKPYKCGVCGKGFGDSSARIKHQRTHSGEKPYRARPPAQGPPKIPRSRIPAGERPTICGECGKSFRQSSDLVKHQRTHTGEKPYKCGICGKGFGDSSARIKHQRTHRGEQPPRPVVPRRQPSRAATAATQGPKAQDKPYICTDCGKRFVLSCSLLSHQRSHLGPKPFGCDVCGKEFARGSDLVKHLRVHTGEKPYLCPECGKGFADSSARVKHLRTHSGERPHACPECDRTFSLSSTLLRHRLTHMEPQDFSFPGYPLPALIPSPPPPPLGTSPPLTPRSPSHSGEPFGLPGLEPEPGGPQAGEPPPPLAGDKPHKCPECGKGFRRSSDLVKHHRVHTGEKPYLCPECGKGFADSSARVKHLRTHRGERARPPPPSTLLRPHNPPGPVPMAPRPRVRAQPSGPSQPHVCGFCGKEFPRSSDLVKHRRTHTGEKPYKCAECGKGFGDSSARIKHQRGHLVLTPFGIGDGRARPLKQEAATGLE
UniProt Q9Y294, sequence (Q9Y294 whole entry): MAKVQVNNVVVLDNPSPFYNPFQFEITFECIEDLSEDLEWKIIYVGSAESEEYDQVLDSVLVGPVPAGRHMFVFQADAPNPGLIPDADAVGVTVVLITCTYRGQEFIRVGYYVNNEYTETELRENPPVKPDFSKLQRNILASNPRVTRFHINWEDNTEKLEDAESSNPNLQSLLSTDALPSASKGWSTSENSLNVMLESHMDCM
UniProt Q9Y2T7, sequence (Q9Y2T7 whole entry): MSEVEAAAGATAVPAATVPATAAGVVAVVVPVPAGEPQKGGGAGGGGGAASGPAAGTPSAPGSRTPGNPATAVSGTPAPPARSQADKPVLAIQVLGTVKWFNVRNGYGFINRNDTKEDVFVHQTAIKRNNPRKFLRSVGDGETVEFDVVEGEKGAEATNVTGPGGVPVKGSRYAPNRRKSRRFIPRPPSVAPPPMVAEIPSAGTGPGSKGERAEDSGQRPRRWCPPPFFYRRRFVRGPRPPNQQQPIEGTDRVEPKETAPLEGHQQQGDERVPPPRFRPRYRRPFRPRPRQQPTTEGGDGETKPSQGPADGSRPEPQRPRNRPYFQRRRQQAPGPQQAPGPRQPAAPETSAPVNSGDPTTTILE
UniProt Q9NQ29, sequence (Q9NQ29 whole entry): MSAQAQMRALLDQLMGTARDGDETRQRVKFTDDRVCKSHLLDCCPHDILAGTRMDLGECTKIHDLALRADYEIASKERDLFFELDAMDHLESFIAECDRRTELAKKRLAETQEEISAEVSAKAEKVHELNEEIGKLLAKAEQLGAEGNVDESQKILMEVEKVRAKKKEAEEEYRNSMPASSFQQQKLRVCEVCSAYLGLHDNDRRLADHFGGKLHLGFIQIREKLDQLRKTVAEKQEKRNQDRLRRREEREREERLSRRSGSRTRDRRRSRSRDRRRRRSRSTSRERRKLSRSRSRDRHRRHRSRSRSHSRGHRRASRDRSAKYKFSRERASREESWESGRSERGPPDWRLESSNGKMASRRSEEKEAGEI
UniProt Q9UGJ1, sequence (Q9UGJ1 whole entry, one chain of several): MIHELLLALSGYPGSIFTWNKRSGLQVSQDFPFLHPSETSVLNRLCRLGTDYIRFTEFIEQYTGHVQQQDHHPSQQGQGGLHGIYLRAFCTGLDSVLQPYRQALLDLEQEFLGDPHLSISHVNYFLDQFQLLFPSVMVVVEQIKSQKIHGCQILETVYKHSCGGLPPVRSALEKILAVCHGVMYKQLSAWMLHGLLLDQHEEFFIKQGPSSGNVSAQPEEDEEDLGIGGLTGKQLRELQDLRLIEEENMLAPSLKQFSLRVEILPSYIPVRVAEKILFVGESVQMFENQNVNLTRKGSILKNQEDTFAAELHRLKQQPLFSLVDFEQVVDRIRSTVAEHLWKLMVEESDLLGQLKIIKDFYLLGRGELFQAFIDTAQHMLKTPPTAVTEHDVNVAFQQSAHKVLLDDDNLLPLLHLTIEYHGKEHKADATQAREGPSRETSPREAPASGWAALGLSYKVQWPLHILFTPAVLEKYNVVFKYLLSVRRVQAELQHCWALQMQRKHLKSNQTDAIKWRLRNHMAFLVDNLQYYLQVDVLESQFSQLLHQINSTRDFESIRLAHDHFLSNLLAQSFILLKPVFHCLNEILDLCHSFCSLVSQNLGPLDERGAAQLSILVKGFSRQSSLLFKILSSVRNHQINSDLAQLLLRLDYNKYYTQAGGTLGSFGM
UniProt Q9H0S4, sequence (Q9H0S4 whole entry): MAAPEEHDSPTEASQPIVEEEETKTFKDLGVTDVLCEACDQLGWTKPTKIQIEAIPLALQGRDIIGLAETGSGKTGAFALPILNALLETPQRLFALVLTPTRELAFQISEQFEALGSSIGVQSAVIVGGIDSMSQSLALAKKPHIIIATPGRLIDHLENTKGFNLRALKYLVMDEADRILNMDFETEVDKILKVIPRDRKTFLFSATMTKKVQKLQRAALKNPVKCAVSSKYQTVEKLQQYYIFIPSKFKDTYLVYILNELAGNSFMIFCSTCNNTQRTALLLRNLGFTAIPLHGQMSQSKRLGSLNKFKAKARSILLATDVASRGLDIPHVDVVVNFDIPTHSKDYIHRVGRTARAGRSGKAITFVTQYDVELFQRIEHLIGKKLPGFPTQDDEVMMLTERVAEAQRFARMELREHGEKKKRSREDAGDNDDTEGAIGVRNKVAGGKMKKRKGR
UniProt Q9H773, sequence (Q9H773 whole entry, one chain of several): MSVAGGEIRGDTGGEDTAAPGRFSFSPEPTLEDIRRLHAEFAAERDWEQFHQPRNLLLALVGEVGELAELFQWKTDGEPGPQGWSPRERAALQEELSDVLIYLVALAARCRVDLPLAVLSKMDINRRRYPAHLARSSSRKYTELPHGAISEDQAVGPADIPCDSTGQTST
UniProt Q96PE7, sequence (Q96PE7 whole entry): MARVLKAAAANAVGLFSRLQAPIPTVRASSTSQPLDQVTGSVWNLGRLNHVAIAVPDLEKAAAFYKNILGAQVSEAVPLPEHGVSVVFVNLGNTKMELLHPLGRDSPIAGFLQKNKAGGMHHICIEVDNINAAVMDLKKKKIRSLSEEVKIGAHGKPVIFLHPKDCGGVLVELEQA

Target	NP40-soluble protein abundance (concentration: 1mM)	NP40-soluble protein abundance (concentration: 2mM)	NP40-soluble protein abundance (concentration: 4mM)	NP40-soluble protein abundance (concentration: 6mM)	NP40-soluble protein abundance (concentration: 8mM)	NP40-soluble protein abundance (concentration: 10mM)
UniProt Q9BPZ3|D6R9Y1	0.981 ± 0.02	1.01 ± 0.044	0.945 ± 0.028	0.966 ± 0.051	0.929 ± 0.014	0.9085 ± 0.0067
UniProt Q99828|Q99828-2	1.001 ± 0.0091	0.977 ± 0.03	0.993 ± 0.035	0.9794 ± 0.0058	0.949 ± 0.036	0.95 ± 0.025
UniProt Q9NPB8|H0Y565	1.01 ± 0.017	1.05 ± 0.034	1.02 ± 0.015	0.999 ± 0.033	0.9977 ± 0.0075	1.02 ± 0.019
MRPL9 (UniProt Q9BYD2)	1.04 ± 0.13	0.967 ± 0.13	1.03 ± 0.075	0.982 ± 0.09	1.01 ± 0.072	0.972 ± 0.15
UniProt Q96RP9|Q96RP9-2	0.99 ± 0.021	0.981 ± 0.031	0.989 ± 0.02	0.976 ± 0.01	0.972 ± 0.022	0.949 ± 0.029
RTN4 (UniProt Q9NQC3)	1.05 ± 0.014	1.07 ± 0.057	1.04 ± 0.028	1.02 ± 0.014	1.01 ± 0.032	1.03 ± 0.065
MCEE (UniProt Q96PE7)	0.998 ± 0.04	1.01 ± 0.04	0.997 ± 0.046	1.06 ± 0.036	1.03 ± 0.08	1.05 ± 0.1
ISCU (UniProt Q9H1K1)	1.01 ± 0.039	1.06 ± 0.018	0.987 ± 0.043	0.969 ± 0.03	0.96 ± 0.054	0.958 ± 0.047
UniProt Q96L91|Q96L91-2|Q96L91-3|Q96L91-5	1.03 ± 0.036	1.09 ± 0.038	1.05 ± 0.028	1.05 ± 0.061	1.03 ± 0.057	1.1 ± 0.084
UniProt Q9BQ39|A0A087WVC1	1.22 ± 0.068	1.27 ± 0.062	1.35 ± 0.023	1.43 ± 0.04	1.52 ± 0.097	1.5 ± 0.14
UniProt Q9H668	0.991 ± 0.028	0.97 ± 0.028	0.985 ± 0.027	0.995 ± 0.018	0.985 ± 0.044	0.963 ± 0.024
PPCS (UniProt Q9HAB8)	1.03 ± 0.033	0.981 ± 0.038	1.01 ± 0.028	1.03 ± 0.02	1.03 ± 0.026	1.04 ± 0.021
UniProt Q9H0S4|Q9H0S4-2	0.994 ± 0.061	0.981 ± 0.022	1.11 ± 0.089	1.25 ± 0.12	1.39 ± 0.13	1.46 ± 0.14
UniProt Q9P0J0|Q9P0J0-2	0.912 ± 0.015	0.851 ± 0.095	0.89 ± 0.021	0.856 ± 0.017	0.877 ± 0.037	0.792 ± 0.047
C16orf70 (UniProt Q9BSU1)	1.01 ± 0.056	0.978 ± 0.029	0.982 ± 0.042	1.01 ± 0.018	1.02 ± 0.02	1.05 ± 0.02
UniProt Q9NPG3|Q9NPG3-2	1.01 ± 0.013	1.05 ± 0.037	1.07 ± 0.021	1.06 ± 0.034	1.06 ± 0.022	1.09 ± 0.067
ASF1A (UniProt Q9Y294)	0.958 ± 0.077	0.863 ± 0.091	0.904 ± 0.068	0.921 ± 0.037	0.946 ± 0.032	0.844 ± 0.11
UniProt Q9UKT4|Q9UKT4-2	0.995 ± 0.029	1.03 ± 0.031	1.03 ± 0.072	1 ± 0.061	1.02 ± 0.092	1.02 ± 0.11
CCDC124 (UniProt Q96CT7)	1.13 ± 0.037	1.29 ± 0.15	1.35 ± 0.058	1.58 ± 0.12	1.86 ± 0.17	2.16 ± 0.25
UTP18 (UniProt Q9Y5J1)	1.05 ± 0.029	1.07 ± 0.048	1.1 ± 0.044	1.23 ± 0.028	1.28 ± 0.062	1.36 ± 0.05
UniProt Q9UGJ1|Q9UGJ1-2|H3BPU4	1.01 ± 0.037	1.01 ± 0.024	1.04 ± 0.05	1 ± 0.028	1 ± 0.091	1.03 ± 0.08
LRRC45 (UniProt Q96CN5)	0.977 ± 0.065	0.919 ± 0.029	0.969 ± 0.022	0.97 ± 0.015	1 ± 0.032	0.956 ± 0.03
STUB1 (UniProt Q9UNE7)	0.989 ± 0.017	1.02 ± 0.014	0.977 ± 0.018	0.9527 ± 0.0059	0.938 ± 0.018	0.927 ± 0.019
REXO4 (UniProt Q9GZR2)	1.06 ± 0.047	1.09 ± 0.073	1.1 ± 0.038	1.17 ± 0.036	1.18 ± 0.039	1.21 ± 0.051
UniProt Q9H773|H3BSA6	1.03 ± 0.02	1.01 ± 0.019	1.041 ± 0.0073	1.03 ± 0.015	1.01 ± 0.019	1 ± 0.022

Target	NP40-soluble protein abundance (concentration: 1mM)	NP40-soluble protein abundance (concentration: 2mM)	NP40-soluble protein abundance (concentration: 4mM)	NP40-soluble protein abundance (concentration: 6mM)	NP40-soluble protein abundance (concentration: 8mM)	NP40-soluble protein abundance (concentration: 10mM)
UniProt Q9UBK8|Q9UBK8-2	0.928 ± 0.02	0.881 ± 0.038	0.916 ± 0.041	0.971 ± 0.031	0.94 ± 0.051	0.964 ± 0.049
UniProt Q9Y3B4	0.976 ± 0.061	0.981 ± 0.076	0.993 ± 0.019	0.968 ± 0.016	1.05 ± 0.051	1.01 ± 0.06
UniProt Q9H8P0|H0Y9P9	0.933 ± 0.084	0.9132 ± 0.0065	0.948 ± 0.063	0.999 ± 0.14	1.02 ± 0.12	1.05 ± 0.15
ANKRA2 (UniProt Q9H9E1)	0.912 ± 0.057	0.91 ± 0.023	0.911 ± 0.025	0.97 ± 0.087	0.99 ± 0.058	0.963 ± 0.05
UniProt Q9Y4E8|Q9Y4E8-3	0.967 ± 0.013	0.963 ± 0.032	1.02 ± 0.041	1 ± 0.048	0.993 ± 0.065	1.01 ± 0.027
UniProt Q9NSG2|Q9NSG2-2|Q9NSG2-3	0.991 ± 0.028	0.991 ± 0.015	0.993 ± 0.011	0.955 ± 0.022	0.964 ± 0.031	0.968 ± 0.015
UniProt Q9H2H8|B8ZZ77|Q9H2H8-2	1.04 ± 0.038	1.04 ± 0.032	1.04 ± 0.017	0.998 ± 0.031	1.02 ± 0.018	1.03 ± 0.038
SRPRB (UniProt Q9Y5M8)	1.05 ± 0.021	1.06 ± 0.011	1.04 ± 0.021	1.08 ± 0.014	1.04 ± 0.014	1.08 ± 0.033
UniProt Q9Y320|Q9Y320-2	0.936 ± 0.038	0.89 ± 0.056	0.918 ± 0.036	0.952 ± 0.048	0.962 ± 0.04	0.95 ± 0.039
UniProt Q9NQ29|Q9NQ29-3|Q9NQ29-2	1.02 ± 0.04	1.13 ± 0.12	1.11 ± 0.055	1.15 ± 0.027	1.15 ± 0.091	1.35 ± 0.098
YBX2 (UniProt Q9Y2T7)	1.02 ± 0.029	1.06 ± 0.013	1.02 ± 0.018	1.01 ± 0.029	1.01 ± 0.036	1.038 ± 0.0094
UniProt Q96RL7|Q96RL7-2|Q96RL7-3|Q96RL7-4	0.982 ± 0.039	0.918 ± 0.098	0.969 ± 0.012	0.916 ± 0.024	0.949 ± 0.022	0.8993 ± 0.0069
UniProt Q96RG2|Q96RG2-2	0.9919 ± 0.0087	0.997 ± 0.048	1.02 ± 0.011	0.982 ± 0.021	1 ± 0.026	0.996 ± 0.024
DNAJC7 (UniProt Q99615)	1.02 ± 0.012	1.05 ± 0.052	1.01 ± 0.015	1.03 ± 0.016	1.02 ± 0.013	1.04 ± 0.024
UniProt Q9BZL4-4|Q9BZL4	1 ± 0.033	1.04 ± 0.036	1.01 ± 0.047	0.997 ± 0.023	0.978 ± 0.017	0.999 ± 0.015
SORT1 (UniProt Q99523)	0.99 ± 0.034	1.05 ± 0.089	0.995 ± 0.063	1.03 ± 0.055	1.03 ± 0.036	1.03 ± 0.047
UniProt Q9BU76|Q9BU76-4	1.03 ± 0.04	1.04 ± 0.052	1 ± 0.067	1.01 ± 0.035	0.99 ± 0.031	0.989 ± 0.038
ZNF48 (UniProt Q96MX3)	1.015 ± 0.0097	1.062 ± 0.0052	1.05 ± 0.033	1.06 ± 0.028	1.06 ± 0.017	1.12 ± 0.059
UniProt Q9NZQ3|Q9NZQ3-3	1.04 ± 0.066	0.9853 ± 0.0064	1.03 ± 0.045	0.984 ± 0.029	1.02 ± 0.047	0.99 ± 0.014
UniProt Q96T23|Q96T23-2	1.07 ± 0.026	1.21 ± 0.11	1.32 ± 0.061	1.53 ± 0.18	1.67 ± 0.21	1.93 ± 0.25
UniProt Q9NYU2|Q9NYU2-2	0.9826 ± 0.0098	0.9 ± 0.12	0.955 ± 0.034	0.917 ± 0.031	0.936 ± 0.04	0.895 ± 0.036
UniProt Q9Y2S0|Q9Y2S0-2|A0A0R4J2F3	1.03 ± 0.024	1.06 ± 0.053	1.08 ± 0.062	1.02 ± 0.018	1.03 ± 0.041	1.07 ± 0.036
LSG1 (UniProt Q9H089)	0.993 ± 0.019	0.975 ± 0.033	0.987 ± 0.017	0.926 ± 0.03	0.927 ± 0.034	0.924 ± 0.013
NIPSNAP1 (UniProt Q9BPW8)	0.94 ± 0.05	0.873 ± 0.075	0.943 ± 0.028	0.954 ± 0.08	1.02 ± 0.036	0.948 ± 0.021
